The whole screen tested about 290,000 compounds, of which about 35 (0.01%) were called active. This is one part of a sample in which actives are shown more often than they occur.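 Rule for the calls: active = EGFP signal decrease of at least 30% at 10 µM or well 3 SD below plate mean, unless failing retest; inactive = the rest, including hits failing retest or dose response.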

The text below walks through data of PubChem BioAssay AID1984 (Sanford-Burnham Center for Chemical Genomics, 2009).

The test deals with p/CIP-EGFP fusion (nuclear receptor coactivator 3, mouse) (UniProt Q05BA5). Description: compounds lowering mouse p/CIP (NCOA3) protein levels – fluorescence, F442A cells, EGFP fusion, primary screen (AID 1984). Particulars: 16 h, at 10 µM, stronger effect = higher value.
Chain of p/CIP-EGFP fusion (nuclear receptor coactivator 3, mouse) (Q05BA5 1-1403): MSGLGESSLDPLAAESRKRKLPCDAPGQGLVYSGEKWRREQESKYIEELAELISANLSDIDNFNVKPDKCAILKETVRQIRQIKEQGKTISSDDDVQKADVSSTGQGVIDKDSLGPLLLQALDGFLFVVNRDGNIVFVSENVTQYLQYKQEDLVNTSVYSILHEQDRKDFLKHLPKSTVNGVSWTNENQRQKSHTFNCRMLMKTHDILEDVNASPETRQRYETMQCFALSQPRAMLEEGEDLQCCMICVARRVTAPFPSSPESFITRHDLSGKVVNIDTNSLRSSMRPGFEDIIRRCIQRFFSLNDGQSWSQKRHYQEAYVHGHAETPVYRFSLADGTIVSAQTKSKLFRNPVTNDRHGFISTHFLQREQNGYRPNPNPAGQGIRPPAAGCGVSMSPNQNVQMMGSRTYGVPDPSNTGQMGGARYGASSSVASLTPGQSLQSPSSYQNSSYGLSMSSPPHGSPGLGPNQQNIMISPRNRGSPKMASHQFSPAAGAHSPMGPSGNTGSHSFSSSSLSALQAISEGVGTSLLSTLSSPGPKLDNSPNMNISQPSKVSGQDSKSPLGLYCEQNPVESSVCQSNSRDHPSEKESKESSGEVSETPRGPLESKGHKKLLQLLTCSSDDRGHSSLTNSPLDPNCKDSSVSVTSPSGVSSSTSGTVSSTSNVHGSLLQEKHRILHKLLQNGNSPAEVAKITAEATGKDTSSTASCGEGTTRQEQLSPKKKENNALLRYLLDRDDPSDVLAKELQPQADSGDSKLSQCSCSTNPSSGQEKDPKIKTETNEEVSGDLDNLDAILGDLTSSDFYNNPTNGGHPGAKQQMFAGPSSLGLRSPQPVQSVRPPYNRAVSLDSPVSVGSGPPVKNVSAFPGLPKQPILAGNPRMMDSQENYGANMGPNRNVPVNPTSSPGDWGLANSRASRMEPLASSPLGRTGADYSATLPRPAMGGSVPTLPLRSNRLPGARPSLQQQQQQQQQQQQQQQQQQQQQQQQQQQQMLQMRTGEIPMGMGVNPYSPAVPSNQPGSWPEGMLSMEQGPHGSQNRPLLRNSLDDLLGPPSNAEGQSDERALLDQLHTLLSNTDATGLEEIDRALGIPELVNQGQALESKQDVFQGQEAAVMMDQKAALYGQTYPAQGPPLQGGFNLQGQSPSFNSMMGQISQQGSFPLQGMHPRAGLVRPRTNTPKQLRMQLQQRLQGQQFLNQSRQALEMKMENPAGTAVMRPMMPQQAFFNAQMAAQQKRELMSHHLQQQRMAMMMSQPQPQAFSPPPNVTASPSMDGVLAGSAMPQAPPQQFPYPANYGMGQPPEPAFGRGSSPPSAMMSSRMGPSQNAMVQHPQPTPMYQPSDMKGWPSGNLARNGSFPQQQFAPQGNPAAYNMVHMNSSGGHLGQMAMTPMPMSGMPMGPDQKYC
For the molecule `Nc1c(N(CCO)C(=O)C2CCCCC2)c(=O)[nH]c(=O)n1Cc1ccccc1`, the decrease of EGFP signal was -13.9% (inactive).
In the case of `CC(=O)c1cccc(NC(=O)C2CCN(C(=O)c3ccccc3Cl)CC2)c1`, the decrease of EGFP signal is 4.2% (inactive).
Take `Cc1ccc(CNC(=O)CSc2nnc3c(n2)[nH]c2ccc(F)cc23)cc1`: the decrease of EGFP signal was -14.9% (inactive).
With `O=C1NC(=O)C(c2ccc(Cl)cc2)N1` (stereo not given), the decrease of EGFP signal was -72.8% (inactive).
As for `COc1cc(CCC(=O)Nc2ccncc2Cl)cc(OC)c1OC`, the decrease of EGFP signal was -2.4% (inactive).
With `COC(=O)Cn1cnc2scc(-c3ccc(C)c(C)c3)c2c1=O`, the decrease of EGFP signal was 4.1% (inactive).
Consider `N#CC(C#N)=CN=c1ccn(Cc2ccc(Cl)cc2Cl)cc1`, for which the decrease of EGFP signal is -1.4% (inactive).
To `O=C(Nc1ccc(O)cc1)c1ccc(NC(=O)c2ccco2)cc1` belongs -4.6% (inactive); to `CS(=O)(=O)N1CCN=C1SCc1ccc(F)cc1`, 10.9% (inactive).
To `CC(=O)c1cccc(NC(=O)CN2C(=O)c3cccnc3Oc3ccc(Cl)cc32)c1` belongs -7.6% (inactive).
As to `COc1ccc(C(=O)NC(=S)NC2CCCCC2)cc1`, the decrease of EGFP signal was -9.4% (inactive).
As to `COc1ccc(NC(=O)CSc2nc(SC)ns2)c(OC)c1`, the decrease of EGFP signal is -9.3% (inactive).
As for `CN(C)CCN(C(=O)C1CCCCC1)c1nc2cc3c(cc2s1)OCO3`, the decrease of EGFP signal is -21.2% (inactive).
To `CCCC1(C(=O)OCC)NC(c2ccc(N(C)C)cc2)C2C(=O)N(c3ccc4c(c3)OCCO4)C(=O)C21` (stereo not given) belongs -13.2% (inactive); to `CCOc1ccc2c(c1)c(=O)c(S(=O)(=O)c1ccc(C)cc1)cn2CC`, -6% (inactive).
Turning to `O=C(c1ccc(Cl)cc1)N1N=C(c2ccccn2)CC1(O)C(F)(F)F` (stereo not given), the decrease of EGFP signal is 1.2% (inactive).
Consider `COc1ccc(C)cc1Nc1n[n+](-c2ccccc2)c(-c2cccc(Cl)c2Cl)s1`, for which the decrease of EGFP signal was 6.4% (inactive).
Regarding `CCc1cccc(NC(=O)CCCN2C(=O)C(c3ccccc3)Oc3cccnc32)c1` (stereo not given), the decrease of EGFP signal is 4.5% (inactive).
As to `C/C(CC(=O)NCc1ccc(Cl)cc1)=N\NC(=O)COc1ccc(C)cc1Br`, the decrease of EGFP signal is 2.8% (inactive).
`Cc1ccc(NC(=S)Nc2ncccc2C)c(C)c1`: the decrease of EGFP signal was -3.8% (inactive).
With `CCN1N=C(c2ccccc2)CCC1=O`, the decrease of EGFP signal is 5.6% (inactive).
In the case of `Cc1ccc(C(=O)N/C(=C\c2cn(C)c3ccccc23)C(=O)N2CCN(C)CC2)cc1` it was 3.7% (inactive).
Regarding `O=C(CCCCCn1c(=S)[nH]c2ccsc2c1=O)NC1CCCCC1`, the decrease of EGFP signal was 1.2% (inactive).
Take `Cc1nn(-c2ccccc2)c(Cl)c1/C=N/NC(=O)c1nn(C)cc1[N+](=O)[O-]`: the decrease of EGFP signal is -5.8% (inactive).
For `O=C(O)c1ccccc1C(=O)NC1=NN(c2ccccc2)CC1`, the decrease of EGFP signal was 13.1% (inactive).
In the case of `COc1ccc(-c2n[nH]c3c2CN(C(=O)c2ccc(F)cc2)CC3)cc1` it was -14.3% (inactive).
`COc1ccccc1NC(=O)CSc1nnc(CNC(=O)c2ccccc2F)o1`: the decrease of EGFP signal is -0.3% (inactive).
In the case of `CNC(=O)c1sc(NCc2ccccc2OC)nc1C` it was -5% (inactive); in that of `CC(C(=O)N1CCN(c2ccccc2F)CC1)c1ccc([N+](=O)[O-])cc1` (stereo not given), 1.2% (inactive); in that of `Cc1[nH]c2ccccc2c1C(=O)CN1CCCC(C)C1` (stereo not given), -10.8% (inactive).
Regarding `NC(=O)c1ccc(Nc2ccc3c(c2)CCC3)c([N+](=O)[O-])c1`, the decrease of EGFP signal is -5% (inactive).
For `CC1(C)C=C2[C@H]3CC[C@@H]4[C@@]5(C)CCC(=O)C(C)(C)[C@@H]5CC[C@@]4(C)[C@]3(C)CC[C@@]2(C(=O)O)CC1`, the decrease of EGFP signal was -6.3% (inactive).
As to `Cn1c(SCc2ccc(F)cc2)nnc1-c1ccncc1`, the decrease of EGFP signal was -10.6% (inactive).
To `C=CCc1cc(C)ccc1OCCCn1ccnc1` belongs 10.1% (inactive).
As to `Cc1ccc(C(=O)NC2CCN(C(=O)Nc3ccccc3Cl)CC2)cc1`, the decrease of EGFP signal was 5.4% (inactive).
In the case of `CCc1ccc(OCC(=O)N(Cc2ccccc2)C2CCS(=O)(=O)C2)cc1` (stereo not given) it was -11.2% (inactive); in that of `CC(C)c1ccc(S(=O)(=O)N2CCC3(CC2)OCCO3)cc1`, 0.3% (inactive); in that of `O=C(CN1CCN(S(=O)(=O)c2ccc(Br)cc2)CC1)Nc1ccccc1C(=O)c1ccccc1`, -4.8% (inactive).
Consider `C=CCNC(=O)COC(=O)CNC(=O)c1cc(Cl)cc([N+](=O)[O-])c1`, for which the decrease of EGFP signal was 32% (active).
Take `N#Cc1ccc(C2N=C(c3ccccc3)NO2)cc1` (stereo not given): the decrease of EGFP signal is -11.6% (inactive).
As for `COc1ccc(OC)c(C(=O)NC(CC(N)=O)c2ccc(N3CCC(N4CCCCC4)CC3)c([N+](=O)[O-])c2)c1` (stereo not given), the decrease of EGFP signal is -7.7% (inactive).
On to `Cc1cccc(-c2nc3ccc(C(=O)NCCN4CCN(C)CC4)cc3nc2-c2cccc(C)c2)c1`, for which the decrease of EGFP signal was -5% (inactive).
As for `O=C(Nc1cccc(-n2cnnn2)c1)c1cccnc1`, the decrease of EGFP signal was 2.8% (inactive).
For the molecule `COc1ccc(NS(=O)(=O)c2ccc(N3CCN(CCO)CC3)c([N+](=O)[O-])c2)cc1`, the decrease of EGFP signal was -28.7% (inactive).
On to `CN(C)S(=O)(=O)c1cccc(NC(=O)COC(=O)C2(c3ccccc3F)CCCC2)c1`, for which the decrease of EGFP signal is -3% (inactive).
With `CC(C)(C)OC(=O)NC(Cc1ccccc1)C(=O)NC(CSC1CCCCO1)C(=O)NN` (stereo not given), the decrease of EGFP signal is 1% (inactive).
With `C=CCn1c(C23CC4CC(CC(C4)C2)C3)n[nH]c1=S`, the decrease of EGFP signal was -8.9% (inactive).
With `c1ccc(-n2cccc2)c(N2CCCCC2)c1`, the decrease of EGFP signal was -13.4% (inactive).
As to `COCCCNc1nc2c(-c3cccc(C)c3)nnn2c2ccc(Cl)cc12`, the decrease of EGFP signal was -12% (inactive).
In the case of `COCc1ccc(CN2CCC(Oc3ccc(C(=O)NCc4ccccn4)cc3)CC2)o1` it was -10.7% (inactive); in that of `COc1ccc(C2Nc3ccccc3C(=O)N2c2ccc(Cl)cc2)cc1Cn1cc([N+](=O)[O-])cn1` (stereo not given), -4.3% (inactive).
Consider `CCOc1ccc(CN(C)C(=O)c2ccc(=O)[nH]c2)cc1`, for which the decrease of EGFP signal was 5.1% (inactive).
For `Cc1ccccc1N(C(=O)CNC(=O)c1cccs1)C(C(=O)NC1CCCC1)c1ccncc1` (stereo not given), the decrease of EGFP signal is 12.1% (inactive).
Turning to `COc1cc2ccccc2cc1C(=O)Nc1ccccc1C`, the decrease of EGFP signal is -1.6% (inactive).
For `NC(=O)C(Cc1ccccc1)NC(=O)C12CC3CC(CC(C3)C1)C2` (stereo not given), the decrease of EGFP signal was -4.8% (inactive).
In the case of `C=CCNC(=S)NNC(=O)COc1c(Cl)cc(Cl)cc1Cl`, the decrease of EGFP signal is -6.1% (inactive).
With `CCc1ccc(C(=O)NN=C2CCCCCC2)s1`, the decrease of EGFP signal was -8.5% (inactive).
In the case of `CCOc1cc(CN2CCCC(CO)(Cc3ccc(F)cc3F)C2)ccc1OC` (stereo not given) it was -5.3% (inactive); in that of `Cc1cc(C)c2nc(N3CCC(C(=O)NCCN4CCOCC4)CC3)sc2c1`, -53.2% (inactive).
In the case of `COC(c1ccccc1)(c1ccccc1)C(Oc1nc(C)cc(C)n1)C(=O)O` (stereo not given) it was 0% (inactive); in that of `O=C(NCCC1=CCCCC1)c1ccc(Cl)c([N+](=O)[O-])c1`, -6.4% (inactive).
To `OC(CNC1CCCC1)COc1ccc(F)cc1` (stereo not given) belongs 26.4% (inactive); to `COc1ccc(CCNC(=O)CCc2cn(C)c3ccccc23)c(OC)c1`, -1.8% (inactive).
For `CCCN(CCC)c1nc2c(C)cccn2c(=O)c1/C=C1/SC(=S)N(Cc2ccco2)C1=O`, the decrease of EGFP signal is -656% (inactive).
Take `Cc1nn(C)c(Cl)c1CN1CCC(Oc2ccc(C(=O)N3CCCC3)cc2)CC1`: the decrease of EGFP signal was -12% (inactive).
For the molecule `Cc1cc(-c2nnc(SCC(=O)Nc3ccc(S(N)(=O)=O)cc3)n2N)n[nH]1`, the decrease of EGFP signal was -53.2% (inactive).
In the case of `CC(C)(C)C1CCc2c(sc3nc(SCC(N)=O)nc(N)c23)C1` (stereo not given) it was -4.6% (inactive); in that of `CCCCC(O)(CCCC)C(=O)NN(C(=O)CCl)c1ccccc1`, -2.8% (inactive); in that of `CC(C)NC(=O)N1CCN(c2ccncc2S(=O)(=O)N2CCCCC2)CC1`, 5.9% (inactive).
For the molecule `COCCCN1C(=O)c2ccc(C(=O)OCC(=O)NCc3ccccc3OC)cc2C1=O`, the decrease of EGFP signal is -12.5% (inactive).
In the case of `Cc1cccc(N2Cc3ccccc3C2=NC(=O)c2ccc(Cl)nc2)c1`, the decrease of EGFP signal was -1.5% (inactive).
As for `CC(Sc1nnnn1C)C(=O)NC(=O)NC1CCCCC1` (stereo not given), the decrease of EGFP signal was 12.9% (inactive).
For the molecule `CC(C)(C)c1ccc(C(=O)N2CCN(CCNC(=O)C(=O)Nc3ccc(F)cc3)CC2)cc1`, the decrease of EGFP signal is -21.5% (inactive).
In the case of `CS/C(=C\C(=O)c1ccco1)Nc1ccccc1Cl` it was -2.4% (inactive).
To `Cc1nc2nc(SCC(=O)Nc3cccc(F)c3)[nH]c2cc1Br` belongs -0.1% (inactive); to `COc1cc(C2C(N3C(=O)c4ccccc4C3=O)C(=O)N2c2ccc(C)c(C)c2)cc(OC)c1OC` (stereo not given), 8.2% (inactive).
`C=C(C)C(=O)O[C@H]1C/C(C)=C\C(=O)/C=C(\C)[C@H](O)[C@@H]2OC(=O)C(=C)[C@@H]21`: the decrease of EGFP signal was -31.6% (inactive).
To `COc1cc(OC)cc(C(=O)NCCCn2ccnc2)c1` belongs 1.6% (inactive); to `CCc1cccc(NC(=S)N(CCN(C)C)C2CCN(C(C)C)CC2)c1`, 2.9% (inactive).
For the molecule `COc1ccccc1N(CC(=O)NC1CCCC1)C(=O)C1(C)CC(=O)N=C2C=CC(C)=CN21` (stereo not given), the decrease of EGFP signal was -13.7% (inactive).
`O=C(CNC(=O)c1ccccc1)Oc1ccc([N+](=O)[O-])cc1`: the decrease of EGFP signal is -14% (inactive).
For `CCOC(=O)c1c(S(=O)(=O)NCC(=O)Nc2ccc(C)cc2)c(C)n(C)c1C`, the decrease of EGFP signal was 3.3% (inactive).
To `NC(=O)c1cc(S(=O)(=O)N2CCCC2)ccc1OCc1ccc(F)cc1` belongs -4.5% (inactive).
On to `O=C(CCc1nnc(Cc2ccc3c(c2)OCO3)o1)NCCc1ccccc1Cl`, for which the decrease of EGFP signal is -7.8% (inactive).
Turning to `COc1ccc(OC)c(CCNC(=O)CCn2ccc3cc(S(=O)(=O)N4CCCC4)ccc32)c1`, the decrease of EGFP signal is 1% (inactive).
In the case of `CSCC[C@H](NC(=O)N1CCn2c1nc1ccccc12)C(=O)NCc1ccc2c(c1)OCO2`, the decrease of EGFP signal was -3.3% (inactive).
In the case of `O=[N+]([O-])c1ccc2oc(-c3cccc(O)c3)nc2c1`, the decrease of EGFP signal is 7.6% (inactive).
Take `O=C(COc1cccc(Cl)c1)NCc1ccccc1`: the decrease of EGFP signal is -3.1% (inactive).
Consider `CC(C)(C)NC(=O)C(c1ccc(Cl)cc1)N(CCO)C(=O)c1snc(C(N)=O)c1N` (stereo not given), for which the decrease of EGFP signal is 2.5% (inactive).
To `COc1cc(NC(=O)c2ccc(-c3csc(C)n3)cc2)c(OC)cc1Cl` belongs -15.5% (inactive).
